# About 1,100 (1.7%) of roughly 63,000 compounds were called active. The entries come from a sample that favours actives as a whole. Entries with a potency or affinity are not part of this list. Values without a mark were called inactive. Rule as the data show it: active = cytotoxicity above about 50%; inactive = the rest.
# Test: cytotoxicity in HPDE-C7 cells, cell-based, fluorescence, HTS (AID 430);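 also: cells exposed to compound for 48 hours before viability readout; 0% = vehicle and 100% = reference cytotoxic drug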
# Conditions: HPDE-C7 pancreatic duct cells viability, at 10 µM, active compounds read high
row,Structure (SMILES),cytotoxicity
1,CCC(c1nnnn1C1CCCCC1)N(Cc1ccco1)Cc1cc2ccc(OC)cc2[nH]c1=O (configuration not stated),56.8% (active)
2,COc1ccc(C2CC(c3ccccc3)Nc3nc(NC(=O)c4ccco4)nn32)cc1 (configuration not stated),-5.5%
3,COc1ccc(NC(=O)CSc2nnc(-c3ccccc3C)n2N)cc1OC,-3.3%
4,COC(=O)c1ccc(OCC(=O)Nc2nn(-c3ccccc3)nc2C(N)=O)cc1,51.8% (active)
5,COc1cccc(N2CC(O)=C(c3nc4ccccc4c(=O)[nH]3)C2=N)c1,54.2% (active)
6,N#Cc1c(NC(=O)CN2CCOCC2)oc(-c2ccccc2)c1-c1ccccc1,-0.2%
7,CCCCn1c(=O)[nH]c(=O)c2c1nc(-c1ccc(C#N)cc1)n2C1CCCC1,-7%
8,CCn1c2ccccc2c2nnc(SCCCn3c(=O)[nH]c4ccccc43)nc21,-2.7%
9,CC(=O)c1cc2c(cc1NS(=O)(=O)c1ccc3c(c1)OCCO3)OCO2,36.4%
10,CCOc1ccccc1NC(=O)CN(c1ccc(C)cc1)S(=O)(=O)c1c(C)n[nH]c1C,52.3% (active)
11,COc1cccc(-c2nc(-c3ccc(NC(=O)c4cccnc4)cc3)no2)c1,70.7% (active)
12,CCCCC(=O)Nc1nc(C)c(C(C)=O)s1,-0.6%
13,COc1cccc2c1C(=O)c1c(O)c3c(c(O)c1C2=O)C[C@@](O)(C(=O)CO)C[C@@H]3O[C@H]1C[C@H](N)[C@H](O)[C@H](C)O1,102% (active)
14,COc1ccc(N2CCN(C(c3ccccc3OC)c3nnnn3Cc3ccco3)CC2)cc1 (configuration not stated),-1.6%
15,CCCC(c1nnnn1C1CCCCC1)N1CCN(c2ncccn2)CC1 (configuration not stated),-4%
16,O=C(NC1CCCC1)C1CC(=O)N(C2CCCCCCC2)C1 (configuration not stated),-18%
17,CCOC(=O)N1CCN(C(=O)CSc2nnc(-c3ccc(C(C)(C)C)cc3)o2)CC1,2.6%
18,COCc1cc(C)nc(SCC(=O)NCc2ccco2)c1C#N,1.9%
19,CCOC(=O)CSC1=C(C#N)C(c2ccc(F)cc2)C(C(C)=O)=C(C)N1 (configuration not stated),0.3%
20,COc1ccc2c(c1)sc1nc(-c3ccccc3)cn12,53.2% (active)
21,COc1ccc(N2CCN(CC(O)c3c[nH]c4ccc(OC)cc34)CC2C)cc1 (configuration not stated),41.3%
22,O=C(c1cc2nc(-c3ccco3)cc(C(F)(F)F)n2n1)N1CCCc2ccccc21,-11.2%
23,Fc1ccc(Br)cc1C1C=C(c2ccc(Br)s2)Nc2ncnn21 (configuration not stated),55% (active)
24,COC(=O)c1ccccc1NC(=O)CSc1nnc(-c2cccc(NC(C)=O)c2)n1C,6.2%
25,CCOc1ccc(OCC)c(NC(=O)CCn2cccc2)c1,7.1%
26,CC1(C)CC(=O)C=C(Nc2cccc(O)c2)C1,1.7%

row,Structure (SMILES),cytotoxicity
1,O=C1CC(c2ccco2)CC(O)=C1C=NCCO (configuration not stated),5.2%
2,COc1ccc(-c2n[nH]c(C)c2-c2ccc(Cl)cc2)c(O)c1OC,-29.4%
3,COc1ccc(OC)c(-c2nc(C)sc2CC(=O)O)c1,-6.4%
4,Cn1c(=O)c2c(-c3ccccc3)n(CCCN3CCOCC3)cc2n(C)c1=O,-14%
5,O=C(Nc1c2c(nn1-c1ccc(F)cc1)CSC2)c1ccc(S(=O)(=O)N2CCOCC2)cc1,-9.4%
6,CCN1CCN(c2ncc(C(=O)Nc3cc(Cl)c(OC)cc3OC)c3ccccc23)CC1,16%
7,COc1ccc(Nc2cc(C(=O)NCCCN3CCN(C)CC3)c3ccccc3n2)c(OC)c1,2%
8,Cc1cc(C)c(C#N)c(SCS(=O)Cc2ccccc2)n1 (configuration not stated),-16.4%
9,CCC(C)NC(=O)CCS(=O)(=O)c1ccc2c(c1)n(C)c(=O)c(=O)n2C (configuration not stated),-0.5%
10,Cc1cc2cc(CCNC(=O)CC(C)C)c(=O)[nH]c2cc1C,3.7%
11,CCOC(=O)C(C)Sc1nc2ccccc2c(=O)n1CC (configuration not stated),-15.7%
12,O=C(Nc1ccccc1C(F)(F)F)c1cc(-c2cccc(O)c2)on1,-6.5%
13,CCC(C(=O)c1ccc(O)cc1)c1ccccc1 (configuration not stated),9.4%
14,CCOC(=O)c1ccc2c(c1)nc(SCc1cn3ccsc3n1)n2CC,19.7%
15,COC(=O)c1ccc2[nH]c(C)cc(=O)c2c1,-15.1%
16,O=C1CC(N2CCN(C3CC(=O)N(CCc4ccccc4)C3=O)CC2)C(=O)N1CCc1ccccc1 (configuration not stated),-9.9%
17,COc1ccc2c(C)cc(=O)oc2c1C,0.6%
18,c1ccc(-c2ccc(-c3ccccn3)nn2)nc1,0.9%
19,CCc1c(O)nc(SCC(=O)Nc2ccc(C)cc2)n(C2CCCCC2)c1=O,51.2% (active)
20,CCn1c(SCC(=O)Nc2oc(-c3ccccc3)c(-c3ccccc3)c2C#N)nnc1-c1ccco1,32.7%
21,Cc1cccc(N=c2oc3cc(O)ccc3cc2C(N)=O)c1,59.6% (active)
22,COc1ccc(CNC(=O)C(C#N)c2nc3ccccc3nc2N2CCN(C)CC2)cc1 (configuration not stated),72% (active)
23,CCN1C(=O)c2cccc3c(NC(=O)c4ccc(S(=O)(=O)N(C)C)cc4)ccc1c23,-24.8%
24,CSc1nc2sc3c(c2c2nnnn12)CCC3,7.6%
25,CCOc1ccc(CN(CCO)CCO)cc1C(=O)OC,-17%
26,COc1ccc(N2CCN(c3ncnc4c3cnn4-c3ccc(C)cc3C)CC2)cc1,0.4%

row,Structure (SMILES),cytotoxicity
1,Nc1c(C(=O)NC2CCCCC2)c2nc3ccccc3nc2n1/N=C/c1ccco1,5.1%
2,CCCc1cc(-c2[nH]ncc2-c2ccc(C(=O)OCC)o2)c(O)cc1O,4.4%
3,Cc1cccc(N2CCN(CCNC(=O)c3cc4c(s3)CS(=O)(=O)C4)CC2)c1C,-3.7%
4,CCC(c1nnnn1Cc1ccccc1)N(Cc1ccco1)Cc1cc2cc(OC)ccc2[nH]c1=O (configuration not stated),18%
5,O=C1CCC(=O)N1OCCOc1ccc2c(c1)CCC2,-1.4%
6,C=CCN1C(=O)C2(c3ccccc31)C1CCCC=C1C(C#N)=C(N)C2(C#N)C#N (configuration not stated),-22.1%
7,COc1ccc(N2C(=O)CC(N3CCN(c4nc5ccccc5s4)CC3)C2=O)cc1 (configuration not stated),7.5%
8,COc1ccc(-c2nnnn2CCc2ccccc2)cc1,-7.2%
9,CCOC(=O)CC(=O)CSc1[nH]c(=O)cc(C)c1C#N,-1.4%
10,Cn1c(=O)c2cn(-c3ccc4c(c3)OCCO4)cc2n(C)c1=O,-24.9%
11,O=C(CC(SCCO)c1ccc2c(c1)OCO2)c1cccs1 (configuration not stated),54.5% (active)
12,CSCCC(NC(=O)c1ccccc1)C(=O)NCc1ccco1 (configuration not stated),-8.6%
13,COC(=O)c1ccc(OCC(O)Cn2nnc3ccccc32)cc1 (configuration not stated),3.4%
14,Cc1cccc(OCCn2c(=O)n(C)c3ccccc32)c1,-3.7%
15,O=C1c2oc3ccc(Cl)cc3c(=O)c2C(c2cccc(Br)c2)N1CCO (configuration not stated),0.8%
16,COc1ccc(CCN2C(=NC(=O)CCC(=O)O)SC3CS(=O)(=O)CC32)cc1OC (configuration not stated),-11%
17,CCOc1ccc2[nH]c(=O)c(CN(Cc3cccs3)Cc3nnnn3C(C)(C)C)cc2c1,31.8%
18,COc1ccccc1N1CCN(C(=O)c2cc3n(n2)C(C(F)(F)F)CC(c2ccco2)N3)CC1 (configuration not stated),-21.5%
19,Cc1ccc(NC(=O)NC2(C(=O)NCc3ccco3)CCCCC2)cc1,-5.6%
20,c1ccc(Cn2nnc3c(N4CCN(Cc5ccc6c(c5)OCO6)CC4)ncnc32)cc1,11.9%
21,CCN1CCN(CCCNC(=O)c2cc3sccc3n2CC)CC1,3.8%
22,CCOC(=O)Nc1ccc2c(c1)N(C(=O)CCN1CCOCC1)c1ccccc1S2=O (configuration not stated),85.2% (active)
23,COc1ccccc1CN1C(=O)[C@@H]2C(CCC(N)=O)NC3(C(=O)Nc4c3ccc(Cl)c4C)[C@@H]2C1=O (some centres not stated),-5.3%
24,Cc1ccc(S(=O)(=O)Nc2ccc(NC(=O)CN3CCCCC3)cc2)cc1,-3%
25,CC(C)c1cc(C(=O)Nc2sc3c(c2C#N)CCC3)no1,17.6%
26,O=C(COC(=O)C1(c2ccccc2F)CCCC1)NC1CCS(=O)(=O)C1 (configuration not stated),-14.8%

row,Structure (SMILES),cytotoxicity
1,O=C(CSc1nnc(-c2ccco2)c(-c2ccco2)n1)Nc1ccccc1,9.9%
2,Clc1ccc(C2=Nn3c(nnc3-c3n[nH]c4c3CCC4)SC2)cc1,46.1%
3,CCCn1c(NC(=O)c2ccc(C)cc2)nc2ccccc21,-34.1%
4,Cc1ccccc1S(=O)(=O)Cc1ccc(C(=O)N2CCN(c3ncccn3)CC2)o1,-19.4%
5,CCOC(=O)c1[nH]c(C)c(C(=O)Nc2ccc(C)c(C)c2)c1C,8.5%
6,COc1ccccc1N1CCN(C(=O)c2cc3c(=O)n(C)c4ccccc4c3n2C)CC1,29%
7,N#Cc1c(NC(=O)Cn2c(=O)oc3ccccc32)oc(-c2ccccc2)c1-c1ccccc1,72% (active)
8,Cc1nc2c3c4c(sc3n3c(SCC(=O)NCc5ccco5)nnc3n2n1)COC(C)(C)C4,-6.3%
9,N#Cc1cn(Cc2cccc(Cl)c2)c2ccccc12,56.1% (active)
10,Cn1c(-c2nonc2NC(=O)c2ccc(C(C)(C)C)cc2)nc2ccccc21,-0.1%
11,N#Cc1c(N2CCCC2)nc(N)c2c(N)nc(N3CCCC3)cc12,1.9%
12,CCOc1cc(/C=N/n2cnnc2)ccc1OCC(=O)Nc1ccccc1OC,7.2%
13,COCCOC(=O)C1=C(C)NC(SCC(=O)NC(C)(C)C)=C(C#N)C1c1ccco1 (configuration not stated),10.7%
14,CN1CCN(C(=O)CSc2nc(-c3cccs3)ccc2C#N)CC1,15.3%
15,CS(=O)(=O)N1CCc2cc(S(=O)(=O)Nc3ccc4oc5c(c4c3)CCCC5)ccc21,80% (active)
16,N#C/C(C(=O)NCc1ccccc1)=C1\SC(CCO)C(=O)N1c1ccccc1 (configuration not stated),10.7%
17,CCn1cc(SCC(=O)NCc2ccc3c(c2)OCO3)c2ccccc21,4.6%
18,Cc1ccc(C2(C(F)(F)F)NC(=O)N3CCN=C3S2)cc1 (configuration not stated),81.6% (active)
19,Cn1c(N2CCCC2)nc2c1c(=O)n(Cc1ccc(Cl)cc1)c(=O)n2C,1.7%
20,CCCC(=O)NCCCc1nc2ccccc2n1CC,-20.4%
21,COc1cc(NC(=O)c2ccc(COc3ccccc3Br)o2)cc(OC)c1OC,56.6% (active)
22,Cc1ccc2c(c1)c1c(n2CC(O)Cn2c(C)nc3ccccc32)/C(=N\O)CCC1 (configuration not stated),113% (active)
23,Cc1cccc(N2CCN(C(=O)c3cc4c(=O)n(C)c5ccccc5c4n3C)CC2)c1C,61.6% (active)
24,COC(=O)CN1C(=O)C(O)(CC(=O)c2ccc(C)cc2)c2ccccc21 (configuration not stated),-28.9%

# — PubChem BioAssay AID430 (Sanford-Burnham Center for Chemical Genomics, 2006)
